Measured values taken from the OligoGym collection.

target: KRTAP6-3; assay: pooled miR-30 sensor sort-seq; sequence = guide strand; conditions: shRNA
Also: reference of the scale not given here.

Sequence | sensor-assay potency score (higher = more potent)
TTGTAGTTTCTGTAGTAGCTGC | -0.198
TTTCTGTAGTAGCTGCCACACA | -1.22
TGTAGTTTCTGTAGTAGCTGCC | 0.749
ATTGTAGTTTCTGTAGTAGCTG | -0.231
ATAGCCATGGCCACCATTGTAG | -1.31
TAGTAGCTGCCACACATGGTGT | -1.17
TCTGTAGTAGCTGCCACACATG | -1.43
TAGCCACAGCCACAGAAGGAGC | -1.94
TCTGTAGCCACAGCCACAGAAG | -1.55
ACAGCCATAGCCACAGTCCAGG | -1.73
TAGTTTCTGTAGTAGCTGCCAC | -0.443
TTCTGTAGTAGCTGCCACACAT | -0.0154

target: KRTAP8-1; assay: as above; conditions: shRNA

Sequence | sensor-assay potency score (higher = more potent)
ACAGCCAACGCTATATCCCAGC | -1.47
TAGGTGCTGCCATAGCCACAGC | -1.53
TTGTAGCCATAGCCGAAGCCAT | -1.41
TATATCCCAGCGGGTAGCCATA | -1.94
TGCTGCCATAGCCACAGCCAAC | -2.12
TTGGAAAGCAGTGTCTCTGAGG | -0.482
TAGCCGAAAGCCCCACAGCCGT | -1.72
TAGCATCCTGGGAAGACAGCCC | -0.588
TGTAGCCATAGCCGAAGCCATA | -1.87
TGCCCCAGTAGCATCCTGGGAA | -0.828
AGCCGTTGTAGCCATAGCCGAA | -1.46
ATCCTGGGAAGACAGCCCCGGG | -1.89
